Experiment [1] addresses Cytochrome P450 1A2 (Homo sapiens) (UniProt P05177). The experiment in a line: p450-cyp1a2 (AID 410; calls by dose curve; also: potency is read from the fitted curve at half-maximal effect;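 as to activity change, negative = inhibition: -100% = full effect of reference inhibitor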). In outline: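 Luminescent demethylation readout: Luciferin-ME (100uM, equal to Km) turned over by 20nM CYP1A2 for 60 min at room temperature after NADPH regeneration addition, following 10 min compound preincubation. Normalization used 57 uM furafylline as full inhibition.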

Experiment [2] deals with Glucocorticoid receptor (Homo sapiens) (UniProt P04150). Briefly: GR-GFP Redistribution (AID 450;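 active = compounds whose dose series gives a full or clear partial fitted curve of increased nuclear translocation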; also: potency is read from the fitted curve at half-maximal effect). As to conditions: U2OS GR-GFP nuclear translocation, laser cytometry, 2 h.
Chain of Glucocorticoid receptor (Homo sapiens) (P04150 whole entry, looked up): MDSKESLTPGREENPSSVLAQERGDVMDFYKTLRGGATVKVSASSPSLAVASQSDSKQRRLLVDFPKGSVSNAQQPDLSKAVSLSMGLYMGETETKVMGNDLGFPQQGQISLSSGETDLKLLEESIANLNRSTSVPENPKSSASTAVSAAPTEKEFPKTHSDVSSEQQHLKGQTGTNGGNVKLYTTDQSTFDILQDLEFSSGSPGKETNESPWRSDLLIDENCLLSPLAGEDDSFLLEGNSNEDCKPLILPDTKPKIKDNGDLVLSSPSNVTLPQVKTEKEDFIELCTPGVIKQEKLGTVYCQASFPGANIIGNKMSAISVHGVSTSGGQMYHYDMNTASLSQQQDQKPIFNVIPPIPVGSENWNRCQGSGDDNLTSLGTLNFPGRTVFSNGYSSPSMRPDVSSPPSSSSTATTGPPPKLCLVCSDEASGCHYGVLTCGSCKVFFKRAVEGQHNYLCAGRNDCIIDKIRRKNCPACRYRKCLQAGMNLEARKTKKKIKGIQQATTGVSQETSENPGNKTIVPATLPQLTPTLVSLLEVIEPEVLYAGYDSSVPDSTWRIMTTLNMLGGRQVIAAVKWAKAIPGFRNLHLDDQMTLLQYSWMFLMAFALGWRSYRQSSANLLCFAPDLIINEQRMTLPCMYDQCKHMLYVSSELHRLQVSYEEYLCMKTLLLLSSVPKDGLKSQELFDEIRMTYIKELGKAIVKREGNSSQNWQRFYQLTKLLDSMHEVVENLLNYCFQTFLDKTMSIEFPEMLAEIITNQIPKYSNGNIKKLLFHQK
The target is the same in experiment [3]. Briefly: GR-EFC Redistribution (AID 451; calls by dose curve; also: potency is read from the fitted curve at half-maximal effect). The note with it: CHO-K1 GR-EFC translocation, beta-gal luminescence, 2 h. In outline:
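CHO-K1 cells stably expressing nuclear-localized β-gal enzyme acceptor and GR fused C-terminally to the enzyme donor fragment; ligand-driven nuclear translocation restores β-gal by complementation. Compounds titrated up to 46 uM final, 2 h at 37 °C; luminescence read.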

The target in experiment [4] is Mitogen-activated protein kinase 10 (Mus musculus) (UniProt Q61831). Briefly: JNK3 AlphaScreen Assay (AID 530; active = well fitted curve in either direction with a large enough effect, not every such curve was filed as active;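 also: kinase came from lysate of stimulated human HepG2 cells; signal reports phosphorylation of biotinylated GST-cJun 1-79 at Ser73 with 10 µM ATP; % is scaled to controls: 0 for no effect and ±100 for the full control effect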). The procedure, abridged:
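Phosphorylation of biotinylated GST-cJun(1-79) at Ser73 is measured by AlphaScreen proximity luminescence. Enzyme is JNK3 in HepG2 lysates activated with interleukin-1beta and tumor necrosis factor alpha; ATP is 10 uM final.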

Experiment [5] deals with Cytochrome P450 2C9 (Homo sapiens) (UniProt P11712). Briefly: qHTS Assay for Inhibitors and Substrates of Cytochrome P450 2C9 (AID 883). Also: % is scaled to controls: 0 for no effect and ±100 for the full control effect; nearly all actives have a fitted effect of over 60% in size. The procedure, abridged: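 CYP2C9 deoxyluciferin hydroxylation, 37C, 60 min with NADPH regeneration; 10nM enzyme, 100uM Luciferin-H (KM). Glo detection reagent stopped reaction; luminescence normalized to sulphaphenazole (57uM) full inhibition.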
Chain of Cytochrome P450 2C9 (Homo sapiens) (P11712 whole entry, looked up): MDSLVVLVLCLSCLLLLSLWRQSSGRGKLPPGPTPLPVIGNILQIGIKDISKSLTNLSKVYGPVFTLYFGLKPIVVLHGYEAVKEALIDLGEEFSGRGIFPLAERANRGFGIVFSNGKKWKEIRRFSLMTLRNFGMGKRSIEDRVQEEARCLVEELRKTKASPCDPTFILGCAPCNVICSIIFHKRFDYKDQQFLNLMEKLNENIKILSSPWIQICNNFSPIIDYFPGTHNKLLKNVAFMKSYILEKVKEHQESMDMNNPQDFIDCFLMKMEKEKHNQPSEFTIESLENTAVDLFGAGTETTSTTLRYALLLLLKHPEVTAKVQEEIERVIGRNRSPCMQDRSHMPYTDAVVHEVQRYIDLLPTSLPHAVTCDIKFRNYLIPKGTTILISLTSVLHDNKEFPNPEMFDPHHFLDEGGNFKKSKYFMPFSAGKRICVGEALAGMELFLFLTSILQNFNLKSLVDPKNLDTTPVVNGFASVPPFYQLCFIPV

The target in experiment [6] is Cytochrome P450 3A4 (Homo sapiens) (UniProt P08684). The experiment in a line: qHTS Assay for Activators of Cytochrome P450 3A4 (AID 885). Also: nearly all actives have a fitted effect of over 65% in size. In outline: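 Human CYP3A4 dealkylates Luciferin-PPXE to luciferin, which luciferase detection converts to light. Substrate was at its KM (25uM), buffer 200mM KPO4, reaction 60 min at RT.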
Chain of Cytochrome P450 3A4 (Homo sapiens) (P08684 whole entry, looked up): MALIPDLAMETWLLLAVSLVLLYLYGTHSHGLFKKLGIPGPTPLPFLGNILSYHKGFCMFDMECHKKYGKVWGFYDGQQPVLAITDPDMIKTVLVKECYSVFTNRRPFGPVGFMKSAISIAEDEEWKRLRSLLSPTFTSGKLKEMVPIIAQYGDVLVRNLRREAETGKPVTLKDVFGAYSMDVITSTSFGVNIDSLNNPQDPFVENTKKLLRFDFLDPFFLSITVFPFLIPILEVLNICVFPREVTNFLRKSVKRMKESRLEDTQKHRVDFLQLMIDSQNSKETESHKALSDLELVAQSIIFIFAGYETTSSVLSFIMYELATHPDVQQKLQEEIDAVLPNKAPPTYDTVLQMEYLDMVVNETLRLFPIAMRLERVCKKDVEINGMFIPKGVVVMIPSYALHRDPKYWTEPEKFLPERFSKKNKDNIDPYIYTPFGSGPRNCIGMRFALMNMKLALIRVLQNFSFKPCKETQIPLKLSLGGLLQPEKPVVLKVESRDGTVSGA
For experiment [7], the target named is Cytochrome P450 2D6 (Homo sapiens) (UniProt P10635). The experiment in a line: qHTS Assay for Inhibitors and Substrates of Cytochrome P450 2D6 (AID 891). Also: potency is read from the fitted curve at half-maximal effect; nearly all actives have a fitted effect of over 60% in size. The procedure, abridged: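 Luminescent read-out of luciferin formed by 5 nM human CYP2D6 demethylating 30 uM Luciferin-ME EGE (Km level) over 60 min at room temperature after NADPH regeneration addition. Data normalized to full inhibition by 1.43 uM quinidine.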
In general terms: Quantitative high-throughput screening tests each substance at several concentrations.

Experiment [8] addresses Cytochrome P450 2C19 (Homo sapiens) (UniProt P33261). Briefly: qHTS Assay for Inhibitors and Substrates of Cytochrome P450 2C19 (AID 899). Also: nearly all actives have a fitted effect of over 60% in size. Also: potency is read from the fitted curve at half-maximal effect. In outline:
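In 50mM KPO4, the reaction held 5nM enzyme and KM-level (10uM) Luciferin-H EGE; it ran 60 min at 37C after NADPH regeneration and a 10 min compound preincubation. Luminescence values were scaled to 57uM ketoconazole as complete inhibition.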

The nature of experiment [9]: qHTS Assay for Lipid Storage Modulators (AID 1519; calls by dose curve). The note with it: Drosophila S3 cells, BODIPY lipid droplet/cell ratio, laser cytometry, cells loaded with oleic acid; for activity change, negative = inhibition: at 57.5 µM (top of the series). In outline:
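Cells seeded at 5,000 per well were treated with compounds over a concentration series and loaded with oleic acid (400 uM, as added). Lipid droplet fluorescence (488 nm excitation, 500-530 nm channel) was read by laser-scanning cytometry and normalized to 20 uM Triacsin C.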

Experiment [10] deals with Ubiquitin carboxyl-terminal hydrolase 1 (Homo sapiens) (UniProt O94782). The experiment in a line: Inhibitors of USP1/UAF1: Pilot qHTS (AID 504865).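 Also: rhodamine fluorescence freed from ubiquitin-rhodamine substrate followed over time; top concentration of the series differs between compounds; % is scaled to controls: 0 for no effect and ±100 for the full control effect; nearly all actives have a fitted effect of over 35% in size.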 The procedure, abridged: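 Enzyme-free wells gave the negative control, while test wells held 1nM USP1/UAF1 preincubated with compound for 15 min at room temperature. Ub-Rho at 150nM final started the reaction, and fluorescence at 480/540 nm was recorded kinetically.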
Chain of Ubiquitin carboxyl-terminal hydrolase 1 (Homo sapiens) (O94782 whole entry, looked up): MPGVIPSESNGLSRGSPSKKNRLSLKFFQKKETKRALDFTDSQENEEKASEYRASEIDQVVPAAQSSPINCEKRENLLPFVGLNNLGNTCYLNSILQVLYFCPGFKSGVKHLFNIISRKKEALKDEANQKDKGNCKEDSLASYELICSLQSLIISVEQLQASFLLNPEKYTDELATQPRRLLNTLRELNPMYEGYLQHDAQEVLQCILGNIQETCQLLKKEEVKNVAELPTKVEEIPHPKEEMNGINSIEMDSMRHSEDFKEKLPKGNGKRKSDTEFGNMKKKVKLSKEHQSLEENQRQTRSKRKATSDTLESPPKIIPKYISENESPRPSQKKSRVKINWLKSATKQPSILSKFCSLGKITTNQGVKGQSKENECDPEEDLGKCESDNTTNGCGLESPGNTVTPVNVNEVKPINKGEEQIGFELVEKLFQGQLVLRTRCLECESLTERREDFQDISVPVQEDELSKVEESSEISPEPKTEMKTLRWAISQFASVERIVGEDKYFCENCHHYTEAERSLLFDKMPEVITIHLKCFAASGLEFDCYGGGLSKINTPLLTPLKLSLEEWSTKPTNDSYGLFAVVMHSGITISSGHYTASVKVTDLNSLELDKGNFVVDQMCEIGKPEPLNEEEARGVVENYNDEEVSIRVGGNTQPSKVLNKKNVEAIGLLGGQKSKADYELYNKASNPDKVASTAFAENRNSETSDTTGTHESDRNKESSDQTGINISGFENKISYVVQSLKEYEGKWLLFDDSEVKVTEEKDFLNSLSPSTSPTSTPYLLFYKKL

The target in experiment [11] is DNA dC->dU-editing enzyme APOBEC-3G (Homo sapiens) (UniProt Q9HC16). The experiment in a line: qHTS for inhibitors of Vif-A3G interactions: Validation (AID 588379). Also: 0% is about no effect. The procedure, abridged:
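Yellow fluorescence (Ex 488, Em 500-530) of Vif-coexpressing HeLa A3G-eYFP cells, scanned by Acumen cytometer, reports blocked A3G degradation. Cells plated at 700/well overnight at 37 deg C before compound addition, then a further overnight compound incubation at 37 deg C.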

Experiment [12] relates to Zika virus NS2B-NS3 protease. Briefly: Primary screen GU AMC qHTS for Zika virus inhibitors (AID 1347154).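 Also: 0% = no-inhibitor control and -100% = no-enzyme control; nearly all actives have a fitted effect of over 70% in size.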 The procedure, abridged:
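Unlinked Zika NS2B hydrophilic domain/NS3 protease domain noncovalent complex (25 nM final) in 10 mM Tris-HCl pH 8.0, 0.01% Tween 20, with AMC peptide substrate. Fluorescence (ex 340, em 450 nm) change over 15 min, room temperature; percent inhibition fitted to 4-parameter Hill equation.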

Experiment [13] is described as follows: AP1 Signaling Pathway (AID 357; active = well fitted curve in either direction with a large enough effect, not every such curve was filed as active; also: % is scaled to controls: 0 for no effect and ±100 for the full control effect). The note with it: ME-180 AP-1-bla reporter, EGF-induced, beta-lactamase ratio, 5 h; at 38 µM (top of the series). In outline: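 A ratiometric CCF4 readout (405 nm excitation; 460 and 530 nm emission) quantified AP-1-driven beta-lactamase in ME-180 cells after 5 h with compound and EC50 EGF; AC50 values were derived for activators and inhibitors.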

Experiment [14] can be described thus: NFAT Signaling Pathway (AID 444; active = well fitted curve in either direction with a large enough effect, not every such curve was filed as active;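 also: carbachol stimulus at about its EC50 of 1 µM final; % is scaled to controls: 0 for no effect and ±100 for the full control effect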). The note with it: Jurkat NFAT-bla M1, carbachol, beta-lactamase ratio, 5 h; at 38 µM (top of the series). The procedure, abridged:
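Jurkat cells carrying an NFAT-driven β-lactamase reporter and co-transfected muscarinic M1 receptor were treated with compound plus carbachol (1 uM final, an EC50 level) for 5 h at 37 °C. CCF4 loading followed for 1 h at RT; 460/530 nm ratio gave %activity.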

The nature of experiment [15]: Stat Signaling Pathway (AID 446; active = well fitted curve in either direction with a large enough effect, not every such curve was filed as active;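 also: ME-180 cervical cancer cells given 40 pM IL-6 alongside compound; SIE-controlled beta-lactamase reporter measured as 460/530 nm FRET emission ratio; % is scaled to controls: 0 for no effect and ±100 for the full control effect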). As to conditions: ME-180 (cervical carcinoma) SIE beta-lactamase reporter, IL-6 stimulated, 5 h; at 38 µM (top of the series). The procedure, abridged: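 Normalization used AC90 stimulation (300 pM IL-6) and AC90 inhibition (125 nM pan-JAK inhibitor at 40 pM IL-6). The underlying signal is SIE-driven beta-lactamase in ME-180 cells after 5 h IL-6 exposure with compound.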

Experiment [16] deals with 3',5'-cyclic-AMP phosphodiesterase 4B (Homo sapiens) (UniProt Q07343). The experiment in a line: qHTS Assay for Inhibitors of PDE-IV (AID 607; active = well fitted activation curve with a large enough effect in the main read-out, with a control signal flat, not every such curve was filed as active; also: % of control where 0% means no effect). In outline:
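HEK293 ACTOne cells with CNG channel (1000/well), endogenous PDE4; membrane potential dye, compounds up to 22.9 uM final. Fluorescence Ex 535/Em 590; RO 20-1724 (100 uM final) as reference.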

[17] abbreviates: measured here: cell count channel max response.
The mark [18] stands for this setting: measured here: lipid channel max response.

Values joined by “and” are separate entries in the source; they are usually repeats but may differ in a detail not shown here. Equal values may be shown once. Results filed as inconclusive are left out. A structure can be active in one record and inactive in another. Active and inactive are the calls of the source. Unless noted, calls follow the shape of the dose curve; as a rule, active = well fitted curve in the direction sought with a large enough effect; inconclusive = small, poorly fitted or top-dose-only effect, or another doubt; inactive = no such curve, though single readings can be large; an effect the other way counts as inactive or inconclusive.

Chain of Cytochrome P450 1A2 (Homo sapiens) (P05177 whole entry, looked up): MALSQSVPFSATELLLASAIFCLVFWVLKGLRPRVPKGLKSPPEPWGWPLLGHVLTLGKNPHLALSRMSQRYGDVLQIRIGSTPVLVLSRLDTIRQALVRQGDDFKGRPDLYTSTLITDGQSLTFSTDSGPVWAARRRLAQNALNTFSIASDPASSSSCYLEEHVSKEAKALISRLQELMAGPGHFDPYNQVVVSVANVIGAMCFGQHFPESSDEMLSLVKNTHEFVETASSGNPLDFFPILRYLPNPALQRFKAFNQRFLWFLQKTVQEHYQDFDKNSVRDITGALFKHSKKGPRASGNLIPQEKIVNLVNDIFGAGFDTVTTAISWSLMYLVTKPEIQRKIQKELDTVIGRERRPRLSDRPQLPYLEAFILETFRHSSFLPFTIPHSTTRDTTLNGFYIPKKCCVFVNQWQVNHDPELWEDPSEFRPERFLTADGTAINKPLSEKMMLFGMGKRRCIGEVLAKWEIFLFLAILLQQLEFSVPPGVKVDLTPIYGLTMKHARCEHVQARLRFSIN
Chain of DNA dC->dU-editing enzyme APOBEC-3G (Homo sapiens) (Q9HC16 whole entry, looked up): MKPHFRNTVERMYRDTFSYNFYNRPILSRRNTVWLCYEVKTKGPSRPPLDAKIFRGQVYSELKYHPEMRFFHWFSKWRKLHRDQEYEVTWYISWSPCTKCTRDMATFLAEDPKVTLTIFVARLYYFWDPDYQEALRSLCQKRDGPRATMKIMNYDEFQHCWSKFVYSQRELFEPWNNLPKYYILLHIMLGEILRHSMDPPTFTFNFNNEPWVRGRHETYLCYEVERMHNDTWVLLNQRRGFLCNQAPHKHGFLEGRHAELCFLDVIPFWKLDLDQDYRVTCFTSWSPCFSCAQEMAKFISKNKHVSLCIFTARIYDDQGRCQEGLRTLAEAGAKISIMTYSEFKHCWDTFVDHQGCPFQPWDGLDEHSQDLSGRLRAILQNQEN
Chain of 3',5'-cyclic-AMP phosphodiesterase 4B (Homo sapiens) (Q07343 whole entry, looked up): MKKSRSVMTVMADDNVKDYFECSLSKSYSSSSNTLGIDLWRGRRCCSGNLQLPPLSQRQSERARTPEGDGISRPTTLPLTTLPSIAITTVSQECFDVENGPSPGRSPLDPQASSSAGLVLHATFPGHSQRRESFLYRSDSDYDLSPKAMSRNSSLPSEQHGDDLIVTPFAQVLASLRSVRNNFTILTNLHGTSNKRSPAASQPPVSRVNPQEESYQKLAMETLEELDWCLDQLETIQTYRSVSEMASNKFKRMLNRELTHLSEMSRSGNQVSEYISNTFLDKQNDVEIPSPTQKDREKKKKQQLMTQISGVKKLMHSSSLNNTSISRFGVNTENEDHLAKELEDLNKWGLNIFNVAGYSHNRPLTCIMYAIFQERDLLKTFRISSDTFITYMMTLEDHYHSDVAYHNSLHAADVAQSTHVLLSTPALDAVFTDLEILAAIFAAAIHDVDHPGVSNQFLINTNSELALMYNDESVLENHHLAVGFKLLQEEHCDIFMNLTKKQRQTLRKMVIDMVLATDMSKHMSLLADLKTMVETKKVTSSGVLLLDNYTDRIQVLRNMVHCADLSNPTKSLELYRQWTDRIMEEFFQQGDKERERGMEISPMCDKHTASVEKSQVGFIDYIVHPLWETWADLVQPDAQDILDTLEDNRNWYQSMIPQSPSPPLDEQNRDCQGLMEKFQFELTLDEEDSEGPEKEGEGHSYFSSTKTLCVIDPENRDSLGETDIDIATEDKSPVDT
Chain of Cytochrome P450 2C19 (Homo sapiens) (P33261 whole entry, looked up): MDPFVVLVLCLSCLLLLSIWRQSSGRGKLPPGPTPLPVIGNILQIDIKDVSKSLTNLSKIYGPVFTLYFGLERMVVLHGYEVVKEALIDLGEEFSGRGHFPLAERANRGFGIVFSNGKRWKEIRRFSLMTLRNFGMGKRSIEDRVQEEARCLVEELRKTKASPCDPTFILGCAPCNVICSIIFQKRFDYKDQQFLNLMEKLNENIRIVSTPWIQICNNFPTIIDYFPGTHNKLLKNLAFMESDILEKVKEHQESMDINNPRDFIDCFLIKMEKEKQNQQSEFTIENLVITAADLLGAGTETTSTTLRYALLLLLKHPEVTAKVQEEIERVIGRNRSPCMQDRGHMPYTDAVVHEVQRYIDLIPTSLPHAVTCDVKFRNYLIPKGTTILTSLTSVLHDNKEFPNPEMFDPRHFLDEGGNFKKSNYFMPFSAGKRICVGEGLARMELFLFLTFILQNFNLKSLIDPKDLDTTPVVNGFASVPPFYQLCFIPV

As for `CCCN(CCC)C[C@@H]1CCCCN1CCNC(=O)N1c2ccccc2C(=O)Nc2cccnc21`, the Potency was 25.1 µM (active) in experiment [1]; > 46 µM (inactive) in experiment [2]; > 46 µM (inactive) in experiment [3]; 2.51 µM (active) in [7]; 7.94 µM (active) in experiment [8]. For the same compound, the Potency result in experiment [4], in experiment [5], in experiment [6], in experiment [10], in [11] and in [12] was “inactive” each time. Moreover, the activity change, negative = inhibition in experiment [9] is -0.0589% (inactive). The max response is -8.98% in experiment [9] (setting [17]) and -7.53% in experiment [9] (setting [18]).
Consider `CC(C)[C@@H]1[C@H]2CC[C@H](C2)[C@H]1N`, for which the activity change, negative = inhibition in experiment [13] was 17.6% (inactive); in experiment [14], 2.88% (inactive); in experiment [9], -6.29% (inactive). For the same compound, the Potency entry is “inactive and 31.6 µM (active)” in experiment [1]; > 46 µM (inactive) in [2]; > 46 µM (inactive) in [3]. In addition, in experiment [15], the activity, negative = inhibition was 4.64% (inactive). The Potency entry in experiment [4], in [16], in experiment [5], in [8], in experiment [11] and in [12] was “inactive” throughout. The max response was -11.1% in experiment [9] (setting [17]) and -17.5% in experiment [9] (setting [18]).

Values taken from PubChem BioAssay (NCATS).
